RTF Ca sens inh: cardiac RTF calcium desensitization; IANBD-labeled cardiac RTF, Ca2+ fluorescence; inhibition, % at 7.15 µM; hit rate 0.12% among 340,000; AID 493244;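 active means inhibition above the mean inhibition of all tested compounds plus 3 SD, cut at about 17% in these data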;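 further: assay run at fixed EC70 calcium of 1.6 mM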
Keap1-Nrf2 PPI: Keap1-Nrf2 (human) interaction inhibition. Q14145. hit rate 0.15% among 340,000. Keap1 Kelch-Nrf2 peptide fluorescence polarization, 1536-well. AID 504523. inhibition, % at 9.4 µM; in the data active means inhibition above about 12%;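 further: human Keap1 Kelch domain with fluorescein labeled Nrf2 9mer peptide probe; 0% = neutral control wells and 100% = peptide positive control; higher means more block of Keap1 binding to Nrf2 peptide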
C-LANA FP: KSHV C-LANA DNA binding inhibition | MBP-C-LANA/FAM-LBS DNA binding, fluorescence polarization | inhibition, % at 9 µM | hit rate 0.078% among 340,000;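 active means highest replicate inhibition at or above 60% at 9 µM, even if other replicates fall short; inactive means all replicates below 60% inhibition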;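 further: 0% = neutral control wells and 100% = 4 µM acridine orange control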
RTF Ca sens act: cardiac RTF calcium sensitization; P19429+P45379; IANBD-labeled TnC RTF fluorescence at EC20 calcium; 0% EC20 calcium, 100% full calcium; activation, % at 7.2 µM; hit rate 0.24% among 340,000; AID 493008;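 active means activation above the mean over all tested compounds plus 3 SD, cut at about 30% in these data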;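 further: rise in fluorescence read as greater calcium sensitivity of cardiac thin filaments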
E coli Lon inh: inhibits E. coli Lon protease; P0A9M0; purified E. coli Lon protease, fluorescence polarization; inhibition, % at 7.94 µM; hit rate 0.42% among 360,000; AID 602123; in the data active means inhibition above about 13%, passing the limit was not always enough;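 further: 0% = enzyme with probe and DMSO and 100% = no enzyme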
Target sequence (P0A9M0 whole entry, looked up): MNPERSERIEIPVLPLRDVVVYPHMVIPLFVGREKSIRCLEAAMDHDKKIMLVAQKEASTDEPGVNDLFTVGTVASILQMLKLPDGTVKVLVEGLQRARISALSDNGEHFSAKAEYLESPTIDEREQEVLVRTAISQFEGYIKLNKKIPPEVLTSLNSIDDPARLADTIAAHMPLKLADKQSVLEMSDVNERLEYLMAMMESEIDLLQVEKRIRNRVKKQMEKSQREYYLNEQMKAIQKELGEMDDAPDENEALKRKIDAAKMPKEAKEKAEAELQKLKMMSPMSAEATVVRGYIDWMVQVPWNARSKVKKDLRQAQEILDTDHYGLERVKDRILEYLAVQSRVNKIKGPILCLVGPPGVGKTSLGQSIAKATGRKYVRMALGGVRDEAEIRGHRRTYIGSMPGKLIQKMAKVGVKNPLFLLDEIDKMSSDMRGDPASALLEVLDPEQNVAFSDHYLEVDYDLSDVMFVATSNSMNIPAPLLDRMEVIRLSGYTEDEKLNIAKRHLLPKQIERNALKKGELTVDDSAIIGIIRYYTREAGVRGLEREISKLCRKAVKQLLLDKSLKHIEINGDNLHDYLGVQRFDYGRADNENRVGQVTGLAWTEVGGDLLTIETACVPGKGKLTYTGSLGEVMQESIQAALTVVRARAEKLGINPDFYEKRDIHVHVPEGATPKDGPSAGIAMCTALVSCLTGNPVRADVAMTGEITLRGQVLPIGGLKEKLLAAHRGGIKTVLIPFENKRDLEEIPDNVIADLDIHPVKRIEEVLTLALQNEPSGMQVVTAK
Keap1 TSA: binds and thermally shifts human Keap1 Kelch domain | shares compounds with Keap1-Nrf2 PPI | Keap1 Kelch thermal shift, delta Tm; hits give high values | max delta Tm, degrees C | hit rate 8% among 400 | AID 651823; in the data active means max delta Tm above about 0.48 degrees C
Dye-only ctr: counter-screen for Keap1 thermal shift hits: dye-only artifacts | shares compounds with Keap1-Nrf2 PPI | Sypro Orange dye-only thermal melt, no protein, delta Tm; top dose 26 µM | delta Tm, degrees C (concentration not given with the values) | 140 tested, under 10 active | AID 651858;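 active means at highest dose tested, delta Tm positive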
E coli Lon conf: confirmation of E. coli Lon protease inhibitors; hit rate 31% among 1,400; inhibition, % at 7.94 µM; purified E. coli Lon, fluorescence polarization; shares compounds with E coli Lon inh; in the data active means inhibition above about 16%;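 further: 0% = enzyme with probe and DMSO and 100% = no enzyme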
* hit, by the source's call; i = inactive; . = not tested or not shown; + = active, no number. Rows were chosen to be rich in hits. Some 0.82% of all compounds tested hit in one or more screens of this group.

SMILES	RTF Ca sens inh	Keap1-Nrf2 PPI	C-LANA FP	RTF Ca sens act	E coli Lon inh	Keap1 TSA	E coli Lon conf	others
Nc1nc(C2CC(=O)OC23CCCCC3)cs1 (stereo unspecified)	1	1	0	-2	-2	.	.
O=C(COC(=O)c1ccc[nH]c1=O)NCCCc1ccccc1	-4	-2	0	2	-6	.	.
Cc1ccc(OCC(=O)O)c(-n2nc3ccccc3n2)c1	4	-1	0	-1	-4	.	.
O=C(NCc1ccccc1)NC(=O)c1ccccc1F	-10	-2	0	-1	-12	.	.
CC(=O)Nc1cccc(NC(=O)CSc2nc(=O)n(CCN3CCOCC3)c3c2CCC3)c1	-6	-2	-1	-3	105*	.	-114
CSCCC(NC(=O)/C(=C/c1ccco1)NC(=O)c1ccco1)C(=O)O (stereo unspecified)	.	.	.	.	1	.	.
Nc1cccc(N2C(=O)c3cccc4c(N)ccc(c34)C2=O)c1	-376	17*	88*	291*	+	0.04	+
COc1ccc(OC)c(C=C2CCc3ccccc3C2=O)c1	.	.	.	.	0	.	.
Cc1ccc(S(=O)(=O)N2CN(Cc3ccco3)c3nc4ccccc4nc32)cc1	-1	-8	2	4	3	.	.
COC(=O)c1ccc(CN2C(=O)c3ccccc3C2=O)cc1	-3	2	-1	-1	-3	.	.
COc1ccc(/C=N/N=C2/CC(C)(C)Cc3n[nH]c(=O)cc32)cc1	-10	13*	26	16	45*	-0.17	21*
CCNc1ccc2noc3c2c1C(=O)c1ccccc1-3	i	21*	65*	+	+	0.83*	183*
CCCCC1=CC2=C(c3ccco3)C(=O)C(C)(OC(=O)c3ccc(OC)cc3)C(=O)C2=CN1CCc1ccccn1 (stereo unspecified)	-20	-5	1	17	37*	.	-18
CCc1cc[n+](-c2nc([O-])sc2C=O)cc1	-27	29*	43	22	40*	-0.06	8
CCOC(=O)c1ccc2ncc(C(=O)OCC)c(NCCN(C)C)c2c1	-26	14*	14	10	22*	-0.11	1	Dye-only ctr=-23
C[N+]1(CC(=O)OC2CCCCCCCCCCC2)CCCC1	-12	-1	-1	3	6	.	.
COCCN(C(=O)C1=COCCO1)c1c(N)n(CC(C)C)c(=O)[nH]c1=O	-4	1	1	1	24*	.	7
CC(C)C[C@H]1CN([C@@H](CC(C)C)CN2CCCC2CN2C(=S)NC[C@@H]2Cc2ccccc2)C(=S)N1CC1CCCCC1 (stereo partly specified)	.	.	.	.	2	.	.
O=[N+]([O-])c1nn(-c2ccc3c(c2)OCCO3)n(O)c1=NCc1ccc(F)cc1	-11	4	0	-10	3	.	.
CCC1OC23CCCCC2C(C#N)(C(=N)O3)C1(C#N)C#N (stereo unspecified)	-40	27*	55	35*	28*	-0.08	10	Dye-only ctr=-31
CCOc1ccc(CC(=O)OCc2cc(=O)n3cc(Br)ccc3n2)cc1	-1	0	0	0	42*	.	8
COC(=O)[C@@]1(C(C)C)N=C(c2cc(OC)c(OC)c(OC)c2)[C@]2(O1)C(=O)N(C)c1ccc(Cl)cc12	.	.	.	.	1	.	.
CCCS(=O)(=O)c1ccc(COC(=O)Cc2ccc([N+](=O)[O-])cc2)cc1	3	-1	-1	1	-3	.	.
CCCC1C2CN(C(C)C)CC=C2C(C#N)=C(N)C1(C#N)C#N (stereo unspecified)	-52	20*	45	52*	59*	-0.16	18*	Dye-only ctr=-26
CC1CCCC(C)N1C(=O)COc1ccc(C(=O)Nc2ccccc2N2CCOCC2)cc1 (stereo unspecified)	-7	-5	-1	3	20*	.	12
Cn1c(CNC(=O)Nc2cccc(Cl)c2)nnc1SCc1ccccc1	-1	-6	0	4	15*	.	-13
Cc1ccc([C@H]2C[C@H](O)[C@@H](n3cc(-c4ccc(F)cc4)nn3)CN2CC2CCCCC2)cc1	.	.	.	.	1	.	.
